In PubChem BioAssay:
Active and inactive are the calls of the source.

How the values were obtained:
[1] = system: Plasmodium falciparum Sir2 (PF13_0152, Sir2A); assay: pfSir2 binders on small-molecule microarrays, primary screen, biochemical, small-molecule microarray, 635 nm fluorescence (AID 1098); details: small-molecule microarray binding, fluorescence 635 nm; higher = more signal;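 also: score merges spot fluorescence intensity with its signal-to-noise ratio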
[2] = small-molecule microarray binders of probe aDKK1, primary screen, biochemical, biotinylated probe, 635/667 nm fluorescence (AID 1099); details: higher = more signal;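 also: score merges 667nm spot fluorescence with signal to noise across triplicate slides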
[3] = small-molecule microarray binders of probe aCHRDL2, primary screen, biochemical, biotinylated probe, 635/667 nm fluorescence (AID 1100); details: higher = more signal
[4] = splicing luciferase reporter signal modulators, primary screen, spliceosome inhibition project, cell-based, HEK293, splice +/- reporter (AID 1101); details: luminescence, 24 h, higher = more signal, called active from +8 up or from −8 down;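 also: HEK293 cells carrying a splicing-competent luciferase reporter gene; test concentration not given here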
[5] = target: Fibroblast growth factor 10 (Homo sapiens) (UniProt O15520); assay: FGF10 binders on small-molecule microarrays, primary screen, biochemical, small-molecule microarray, 635 nm fluorescence (AID 1102); details: FGF10 binding, fluorescence 635 nm, higher = more signal
[6] = system: glycogen synthase kinase-3 (GSK3A per assay name; protocol says GSK3B); assay: GSK3 binders on small-molecule microarrays, primary screen, biochemical, small-molecule microarray, 635 nm fluorescence, GSK3A (AID 1103); details: small-molecule microarray binding, fluorescence 635 nm; higher = more signal; also: the record names both GSK3A and GSK3B
[7] = target: Epidermal growth factor receptor (Homo sapiens) (UniProt P00533); assay: EGFR binders on small-molecule microarrays, primary screen, biochemical, small-molecule microarray, 635 nm fluorescence (AID 1104); details: EGFR binding, higher = more signal;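 also: score merges 667 nm emission intensity with spot signal to noise over triplicate slides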
[8] = target: Follistatin-related protein 3 (Homo sapiens) (UniProt O95633); assay: FSTL3 binders on small-molecule microarrays, primary screen, biochemical, small-molecule microarray, 635 nm fluorescence (AID 1105); details: FSTL3 binding, higher = more signal;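 also: score merges emission near 667 nm and signal to noise per printed spot across three slides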
[9] = target: Dickkopf-related protein 1 (Homo sapiens) (UniProt O94907); assay: DKK1 binders on small-molecule microarrays, primary screen, biochemical, small-molecule microarray, 635 nm fluorescence scan (AID 1106); details: DKK1 binding, higher = more signal;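 also: score merges emission near 667 nm with signal to noise over three replicate slides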
[10] = system: Inhibin beta A chain (activin A); assay: INHBA (activin A) binders on microarrays, primary screen, biochemical, small-molecule microarray, 635 nm fluorescence scan (AID 1107); details: small-molecule microarray binding, higher = more signal;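 also: mouse activin A protein probed at 4.33 µg/mL on printed slides; score merges bound-protein fluorescence near 667 nm with spot signal-to-noise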
[11] = system: Human papillomavirus type 1a protein E7 (residues 44-93); assay: HPV1a E7 fragment binders on microarrays, primary screen, biochemical, small-molecule microarray, residues 44-93, 635 nm fluorescence (AID 1108); details: small-molecule microarray binding, fluorescence 635 nm; higher = more signal;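 also: E7 fragment applied at 1 µg/mL in TBST for 1 h at 4 C; score combines spot fluorescence with its signal to noise ratio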
[12] = modulators of HCV replicon luciferase signal, primary screen, HCV replication inhibitor project, Huh7 cells, luciferase reporter (AID 1109); details: 48 h, higher = more signal;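 also: huh7 hepatoma cells harbouring a luciferase neomycin HCV replicon reporter; luciferase luminescence as measure of HCV replicon replication; test concentration not given here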
[13] = target: Left-right determination factor 2 (Homo sapiens) (UniProt O00292); assay: LEFTY2 binders on small-molecule microarrays, primary screen, biochemical, small-molecule microarray, 635 nm fluorescence scan (AID 1110); details: LEFTY2 binding, higher = more signal
[14] = target: Calmodulin-1 (Homo sapiens) (UniProt P0DP23); assay: CALM1 binders on microarrays, EGTA buffer, profiling panel, biochemical, small-molecule microarray, Cy5-labelled CALM1 (AID 1111); details: Cy5-CALM1 binding fluorescence, higher = more signal;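 also: labelled calmodulin applied in Tris saline Tween buffer holding calcium plus EGTA and DTT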
[15] = target: Calmodulin-1 (Homo sapiens) (UniProt P0DP23); assay: calcium-bound CALM1 binders on microarrays, profiling panel, artefact control for SMM control-protein annotation, biochemical, small-molecule microarray, Cy5-labelled CALM1, plus calcium (AID 1112); details: Cy5-CALM1 binding fluorescence, higher = more signal;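 also: score merges spot fluorescence with signal to noise from triplicate slides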
[16] = small-molecule microarray binders of probe aWnt5a, primary screen, biochemical, biotinylated probe, 635/667 nm fluorescence (AID 1113); details: higher = more signal;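 also: score merges 667 nm fluorescence intensity with signal-to-noise per printed feature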
[17] = small-molecule microarray binders of probe aShh, primary screen, biochemical, biotinylated probe, 635/667 nm fluorescence (AID 1114); details: higher = more signal;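 also: probe is biotin-labelled aShh protein from a stem cell growth factor screen; measures binding of labelled protein to compounds printed on the slide; score merges feature fluorescence at 667 nm with signal-to-noise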
[18] = small-molecule microarray binders of probe aNog, primary screen, biochemical, biotinylated probe, 635/667 nm fluorescence (AID 1115); details: higher = more signal;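 also: probe is biotinylated aNog protein used at 0.15 µg/mL for 1 h at 4 C; z-score combines 667 nm fluorescence of each spot with its signal to noise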
[19] = target: Torsin-1A-interacting protein 1 (Homo sapiens) (UniProt Q5JTV8); assay: LAP1 binders from COS7 cell lysate, primary screen, small-molecule microarray, 635/667 nm fluorescence (AID 1116); details: COS7-hLAP1 lysate binding, 635 nm fluorescence, higher = more signal
[20] = target: Alpha-bungarotoxin (Bungarus multicinctus) (UniProt P60615); assay: alpha-bungarotoxin binders on microarray, profiling panel, artefact control for SMM control protein annotation, biochemical, small-molecule microarray, Alexa647 label, 635/667 nm fluorescence (AID 1117); details: alpha-BTX-A647 binding fluorescence, higher = more signal
Chain of Alpha-bungarotoxin (Bungarus multicinctus) (P60615 whole entry, looked up): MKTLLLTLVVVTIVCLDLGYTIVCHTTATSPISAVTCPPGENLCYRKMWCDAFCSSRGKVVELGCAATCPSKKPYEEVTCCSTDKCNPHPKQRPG

Chain of Epidermal growth factor receptor (Homo sapiens) (P00533 whole entry, looked up): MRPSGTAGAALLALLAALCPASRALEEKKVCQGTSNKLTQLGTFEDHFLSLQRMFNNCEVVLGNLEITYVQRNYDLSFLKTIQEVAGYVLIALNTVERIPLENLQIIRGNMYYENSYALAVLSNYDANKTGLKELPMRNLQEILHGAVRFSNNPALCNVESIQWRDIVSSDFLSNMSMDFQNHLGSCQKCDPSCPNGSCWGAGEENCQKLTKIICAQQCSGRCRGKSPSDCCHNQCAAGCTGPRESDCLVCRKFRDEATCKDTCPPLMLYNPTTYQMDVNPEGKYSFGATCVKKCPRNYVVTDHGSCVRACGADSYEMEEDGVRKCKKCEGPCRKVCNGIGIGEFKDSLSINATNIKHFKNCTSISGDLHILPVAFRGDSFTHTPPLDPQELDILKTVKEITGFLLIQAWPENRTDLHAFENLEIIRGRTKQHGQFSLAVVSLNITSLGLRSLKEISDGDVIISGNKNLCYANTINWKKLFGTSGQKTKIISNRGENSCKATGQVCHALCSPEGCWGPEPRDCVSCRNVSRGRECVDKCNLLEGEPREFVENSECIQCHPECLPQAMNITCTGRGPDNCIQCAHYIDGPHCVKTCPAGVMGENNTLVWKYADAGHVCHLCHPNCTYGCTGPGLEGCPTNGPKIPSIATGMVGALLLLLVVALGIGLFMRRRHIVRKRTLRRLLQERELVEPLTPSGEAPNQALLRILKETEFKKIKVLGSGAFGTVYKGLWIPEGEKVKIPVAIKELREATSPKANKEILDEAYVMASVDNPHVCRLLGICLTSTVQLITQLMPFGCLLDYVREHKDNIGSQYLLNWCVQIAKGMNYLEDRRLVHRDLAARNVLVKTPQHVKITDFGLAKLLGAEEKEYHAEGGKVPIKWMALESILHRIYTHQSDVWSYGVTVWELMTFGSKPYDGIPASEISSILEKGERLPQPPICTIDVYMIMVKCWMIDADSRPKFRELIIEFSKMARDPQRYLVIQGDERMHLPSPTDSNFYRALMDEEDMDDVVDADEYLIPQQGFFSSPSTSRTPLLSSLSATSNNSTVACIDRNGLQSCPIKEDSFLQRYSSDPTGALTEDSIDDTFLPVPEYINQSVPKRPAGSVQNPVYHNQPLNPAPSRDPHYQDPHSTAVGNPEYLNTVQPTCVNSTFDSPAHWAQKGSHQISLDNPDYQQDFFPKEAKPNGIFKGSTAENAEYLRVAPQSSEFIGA
Chain of Left-right determination factor 2 (Homo sapiens) (O00292 whole entry, looked up): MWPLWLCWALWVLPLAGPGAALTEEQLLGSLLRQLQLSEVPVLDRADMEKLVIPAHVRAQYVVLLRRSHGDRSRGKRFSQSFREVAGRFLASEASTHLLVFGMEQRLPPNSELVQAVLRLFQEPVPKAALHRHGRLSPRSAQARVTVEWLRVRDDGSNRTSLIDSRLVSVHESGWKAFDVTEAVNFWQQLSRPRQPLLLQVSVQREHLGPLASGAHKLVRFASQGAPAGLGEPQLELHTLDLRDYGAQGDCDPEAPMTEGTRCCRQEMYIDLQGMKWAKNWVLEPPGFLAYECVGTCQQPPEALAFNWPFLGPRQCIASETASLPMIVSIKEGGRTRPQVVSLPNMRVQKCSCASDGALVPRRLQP
Chain of Torsin-1A-interacting protein 1 (Homo sapiens) (Q5JTV8 whole entry, looked up): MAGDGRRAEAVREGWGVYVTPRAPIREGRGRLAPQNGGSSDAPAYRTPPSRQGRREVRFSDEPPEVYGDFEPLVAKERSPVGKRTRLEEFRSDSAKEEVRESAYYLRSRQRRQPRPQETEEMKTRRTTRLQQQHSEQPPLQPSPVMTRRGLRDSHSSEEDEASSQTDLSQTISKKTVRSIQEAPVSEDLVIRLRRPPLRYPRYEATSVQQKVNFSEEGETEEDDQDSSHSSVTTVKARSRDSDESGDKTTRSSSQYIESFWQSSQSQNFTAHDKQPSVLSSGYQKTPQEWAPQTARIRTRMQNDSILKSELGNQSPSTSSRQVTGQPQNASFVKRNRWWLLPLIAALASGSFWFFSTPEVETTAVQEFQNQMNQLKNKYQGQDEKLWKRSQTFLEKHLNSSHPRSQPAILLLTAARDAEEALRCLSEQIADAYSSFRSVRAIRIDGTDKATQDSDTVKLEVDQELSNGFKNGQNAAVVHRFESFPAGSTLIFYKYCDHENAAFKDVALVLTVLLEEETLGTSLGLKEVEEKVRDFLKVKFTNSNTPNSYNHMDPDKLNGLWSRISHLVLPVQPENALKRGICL
Chain of Follistatin-related protein 3 (Homo sapiens) (O95633 whole entry, looked up): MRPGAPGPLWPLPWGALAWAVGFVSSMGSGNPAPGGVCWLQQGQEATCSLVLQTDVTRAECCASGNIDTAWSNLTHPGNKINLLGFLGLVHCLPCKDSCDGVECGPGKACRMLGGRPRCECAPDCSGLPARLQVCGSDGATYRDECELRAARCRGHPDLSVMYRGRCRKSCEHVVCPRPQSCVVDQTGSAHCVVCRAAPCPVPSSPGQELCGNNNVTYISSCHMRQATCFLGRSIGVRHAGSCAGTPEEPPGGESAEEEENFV
Chain of Fibroblast growth factor 10 (Homo sapiens) (O15520 whole entry, looked up): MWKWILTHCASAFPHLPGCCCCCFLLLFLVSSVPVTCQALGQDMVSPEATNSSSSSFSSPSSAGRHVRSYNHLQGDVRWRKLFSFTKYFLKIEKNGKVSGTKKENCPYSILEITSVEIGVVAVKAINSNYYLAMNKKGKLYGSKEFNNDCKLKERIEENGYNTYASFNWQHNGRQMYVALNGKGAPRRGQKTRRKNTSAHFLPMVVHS
Chain of Dickkopf-related protein 1 (Homo sapiens) (O94907 whole entry, looked up): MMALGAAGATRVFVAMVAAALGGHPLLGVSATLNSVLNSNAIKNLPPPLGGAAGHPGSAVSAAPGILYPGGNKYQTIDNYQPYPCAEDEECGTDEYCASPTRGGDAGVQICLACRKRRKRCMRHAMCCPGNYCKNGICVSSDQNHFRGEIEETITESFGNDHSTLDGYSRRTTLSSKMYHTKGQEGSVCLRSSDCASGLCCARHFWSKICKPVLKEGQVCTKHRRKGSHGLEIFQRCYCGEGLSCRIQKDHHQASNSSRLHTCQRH

Row | SMILES | composite z-score [1] | composite z-score [2] | composite z-score [3] | z-score [4] | composite z-score [5] | composite z-score [6] | composite z-score [7] | composite z-score [8] | composite z-score [9] | composite z-score [10] | composite z-score [11] | z-score [12] | composite z-score [13] | composite z-score [14] | composite z-score [15] | composite z-score [16] | composite z-score [17] | composite z-score [18] | composite z-score [19] | composite z-score [20]
1 | Cc1ccc(S[C@]2(C(=O)O)CC(=O)N(C3CCCCC3)[C@@H]2c2ccc(CO)cc2)cc1 | 1.37 | -0.0047 | 0.571 | 0.134 (inactive) | -0.256 | 0.739 | -0.172 | -0.365 | 0.234 | 0.378 | 0.755 | -1.2 | -0.442 | 0.381 | -1.39 | 0.0581 | 0.428 | 1.1 | 0.578 | 0.842
2 | COCCOC(=O)N1C(=O)[C@@]2(c3cc(C#Cc4ccc(OC)cc4)ccc31)[C@H](C(=O)N1CCc3cc(OC)c(OC)cc3C1)[C@H]1C(=O)O[C@H](c3ccccc3)[C@H](c3ccccc3)N1[C@@H]2c1ccc(OCCO)cc1 | -0.352 | 0.218 | -0.0585 | -0.32 (inactive) | 0.705 | 1.03 | 0.595 | 0.997 | 0.588 | 0.115 | 0.577 | -0.195 | 0.516 | 1.24 | 0.897 | -0.0482 | -0.138 | 0.0637 | 0.247 | 1.41
3 | COCCCNC(=O)[C@@H]1c2ccccc2C(=O)N(Cc2cc(F)cc(C(F)(F)F)c2)[C@H]1c1ccc(CO)cc1 | 1.69 | -0.0674 | 0.998 | -0.0265 (inactive) | -1.38 | -1.72 | -1.47 | -1.13 | -1.35 | -0.104 | -1.6 | -0.252 | -1.36 | -0.365 | -0.167 | -0.212 | -0.153 | -0.285 | -1.13 | -0.4
4 | [N-]=[N+]=NCc1ccccc1C[C@]1(C(=O)NCCN2CCOCC2)COC(c2ccc(OCCCO)cc2)=N1 | 1.49 | 0.297 | 0.853 | -0.995 (inactive) | 0.396 | 0.966 | -0.553 | 0.101 | -0.36 | 0.978 | 1.44 | -1.79 | -0.389 | 0.74 | -0.096 | 0.0479 | -0.0119 | -0.509 | 0.555 | -0.0034
5 | C#CCNS(=O)(=O)N(C)C | 0.365 | -0.0521 | -0.55 | 0.0242 (inactive) | 0.296 | 0.642 | 0.469 | 0.31 | 0.216 | -0.128 | 0.638 | 0.119 | 0.713 | -0.157 | -0.687 | -0.096 | 0.0463 | -0.168 | 0.0976 | 0.601
6 | CCCCC(=C=CC[C@H](O)c1cccc(OCCO)c1)C[C@H](O)COCc1ccccc1 | 0.766 | -0.31 | -0.053 | -0.992 (inactive) | 0.688 | -0.207 | -0.572 | -0.117 | -0.627 | 0.58 | 0.49 | -1.88 | -0.466 | -0.59 | -0.897 | -0.148 | -0.154 | -0.397 | -0.432 | -0.283
7 | CCOC(=O)C1=CC[C@@H](c2ccc(N(CC)CC)cc2)N(S(=O)(=O)c2ccc(C)cc2)[C@H]1c1ccc([N+](=O)[O-])cc1 | 0.468 | 0.592 | 1.33 | -1.26 (inactive) | -0.69 | -1.04 | -1.17 | -0.966 | -1.59 | 1.04 | 1.24 | -0.83 | -1.76 | 0.863 | -0.378 | -0.0472 | -0.0035 | 0.587 | 0.923 | 0.274
8 | CCCC[C@H]1OB(O)C[C@H]2C1=C(COc1ccccc1)Cn1c(=O)n(-c3ccccc3)c(=O)n12 | 0.918 | -0.149 | -0.387 | 0.142 (inactive) | 0.926 | 0.61 | 0.283 | 1.01 | 0.203 | 0.54 | 1.03 | -0.917 | 0.375 | 0.292 | -0.0404 | -0.186 | -0.16 | -0.555 | 0.654 | -0.334
9 | O=C1O[C@@H](c2ccccc2)[C@@H](c2ccccc2)N2[C@@H](c3ccc(O)cc3)[C@]3(C(=O)Nc4ccc(C#CC5=CCCCC5)cc43)[C@@H](C(=O)Nc3nc4ccccc4s3)[C@H]12 | 1.61 | 0.307 | -0.0516 | -0.0881 (inactive) | 1.36 | 1.29 | 0.381 | 1.31 | 1.06 | 1.07 | 1.4 | -0.99 | 1.25 | 1.48 | -0.18 | 0.428 | 0.368 | 2.02 | 0.825 | 1.87
10 | [N-]=[N+]=Nc1ccccc1C[C@]1(C(=O)NCCN2CCOCC2)N=C(c2ccc(OCCCO)cc2)O[C@H]1c1ccccc1N=[N+]=[N-] | 1.15 | 0.63 | 1.07 | -1.41 (inactive) | 1.47 | 1.29 | 0.472 | 1.2 | 0.418 | 1.18 | 1.12 | -2.49 | 0.863 | 1.1 | -0.198 | 0.136 | -0.138 | 1.85 | 1.51 | 1.12
11 | COCCOC(=O)N1C(=O)[C@@]2(c3cc(C#CC4(O)CCCCCC4)ccc31)[C@H](C(=O)N1CCN(c3ncccn3)CC1)[C@H]1C(=O)O[C@H](c3ccccc3)[C@H](c3ccccc3)N1[C@@H]2c1ccc(O)cc1 | 1.27 | -0.127 | 0.227 | -0.756 (inactive) | 0.45 | 0.235 | 0.152 | 0.321 | 0.0884 | 0.921 | 0.958 | -1.69 | -0.28 | 1.56 | 1.05 | 0.0633 | 0.128 | -0.261 | 1.53 | 1.61
